From PubChem BioAssay come the findings set out here.

Structures are written as SMILES.

Chain of Dickkopf-related protein 1 (Homo sapiens) (O94907 whole entry, looked up): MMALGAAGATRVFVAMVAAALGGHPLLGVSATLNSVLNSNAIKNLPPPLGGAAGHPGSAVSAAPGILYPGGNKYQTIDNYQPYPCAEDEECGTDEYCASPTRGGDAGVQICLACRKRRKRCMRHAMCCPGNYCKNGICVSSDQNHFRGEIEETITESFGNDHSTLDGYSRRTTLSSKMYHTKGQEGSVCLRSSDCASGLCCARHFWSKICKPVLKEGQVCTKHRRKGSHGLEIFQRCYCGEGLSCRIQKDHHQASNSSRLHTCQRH

The assay has as its target Dickkopf-related protein 1 (Homo sapiens) (UniProt O94907). Kind of assay: DKK1 binders on small-molecule microarrays, primary screen, biochemical, small-molecule microarray, 635 nm fluorescence scan (AID 1106).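 Further: score merges emission near 667 nm with signal to noise over three replicate slides.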 The conditions noted are these: DKK1 binding, higher = more signal.
In turn, `O=C1[C@H]2C=C(I)[C@H](C[C@@H]2c2ccccc2)[C@@]12CO2` registered a composite z-score of 0.485.

In the case of `CC(C)NC(=O)[C@@H]1c2ccccc2C(=O)N(Cc2ccc(OC(F)(F)F)cc2)[C@H]1c1ccc(CO)cc1`, the composite z-score was determined as 0.657.

Turning to `COc1ccc([Si](C)(C)[C@H]2[C@H](CC(=O)N3Cc4ccccc4C[C@H]3CO)O[C@@]3(C(=O)N(c4ccccc4)c4ccccc43)[C@@H]2C)cc1`, the composite z-score is 0.75.

For the compound `CC(C)(C)N1CC=CC23O[C@@H]4/C=C\CCCOC(=O)C4[C@H]2C(=O)N(CCCO)[C@@H]3C1=O` (stereo partly specified), the composite z-score was -1.07.

For `O=C1C2C=CC(C(O)c3ccc([N+](=O)[O-])cc3)N(Nc3ccccc3F)C2C(=O)N1c1ccccc1` (stereo unspecified), the composite z-score was -0.516.

In the case of `COc1ccccc1CN1C(=O)c2ccccc2[C@](Cc2ccccc2I)(C(=O)NCC(C)C)[C@@H]1c1ccc(CO)cc1`, the composite z-score was -1.27.

For `C=C(CCCC)/C(=C/C[C@H](OC(=O)c1ccncc1)c1ccc(OCCO)cc1)c1cnc2ccccc2c1`, the composite z-score is 0.768.

`CCCC[C@H]1C[C@@H]1[C@@H]1N(C(C)=O)[C@H](c2cccc(OC)c2)CC12CC2`: the composite z-score was -0.556.

The compound `O=C1O[C@H](Cc2ccccc2)[C@@H]2[C@H]3C=CCCC=C3CN2[C@H]1Cc1ccc(O)cc1` had a composite z-score of -0.0128.

As for `COCCOC(=O)N1C(=O)[C@@]2(c3cc(C#CCC(C(=O)OC)C(=O)OC)ccc31)[C@H](C(=O)Nc1nc3ccccc3s1)[C@H]1C(=O)O[C@H](c3ccccc3)[C@H](c3ccccc3)N1[C@@H]2c1ccc(OCCO)cc1`, the composite z-score was found to be 1.04.

For `CCCCCCc1nc(Cc2cc(OC)c(OC)c(OC)c2)cc2c1[Si](C(C)C)(C(C)C)O[C@H]2c1ccccc1`, the composite z-score was determined as 0.548.
